Lmaj promast: Leishmania major promastigote growth inhibition; Leishmania major promastigotes, resazurin fluorescence viability; inhibition, % at 10 µM; 9% of 200,000 active; AID 1063; in the data active means inhibition above about 50%;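 further: promastigotes grown with compound for 44 hours at 28 °C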
CHOP inhibitor: CHOP inhibition in unfolded protein response | 3.8% of 220,000 active | inhibition, % at 10 µM | CHO-K1 CHOP-promoter luciferase, tunicamycin-induced, 15-18 h;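 active means compounds that reduced the stress-induced luciferase reporter signal by more than about 70% of percent inhibition, limit read from the data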
Arbovirus inh: arbovirus infection inhibition | arbovirus infection cell-based antiviral screen | inhibition, % at 10 µM | 0.37% of 200,000 active | AID 1251; in the data active means inhibition above about 30%
WT yeast gro inh: growth inhibition of WT yeast, mitochondrial fusion screen | mitochondrial fusion phenotypic screen, WT strain | inhibition, % at 10 µM | 2.1% of 190,000 active; in the data active means inhibition above about 58%; tested in S. cerevisiae
Hits are given with their value. This is a sample that favours compounds with a hit; in the whole collection about 12% have one here.

O=c1cc(N2CCCCC2)c(-c2ccccc2)nn1Cc1cccc(Cl)c1 was read as Lmaj promast inactive, CHOP inhibitor inactive, Arbovirus inh inactive and WT yeast gro inh 86.3.
For CC(=O)NC(NC(=S)Nc1cccc(Br)c1)C(Cl)(Cl)Cl (configuration not stated) the results were CHOP inhibitor inactive.
For C[C@H](Cc1ccccc1)Nc1ncnc2c1ncn2[C@@H]1O[C@H](CO)[C@H](O)C1O (some centres not stated) the results were CHOP inhibitor inactive.
COC(=O)c1ccc(-n2c(C)cc(C(=O)CSc3cccc[n+]3[O-])c2C)cc1 was read as Lmaj promast 98, CHOP inhibitor inactive, Arbovirus inh inactive and WT yeast gro inh inactive.
For COc1ccc(CN(C(=O)COc2ccccc2)c2ccccc2C(=O)O)cc1 the results were CHOP inhibitor inactive.
`CCc1ccccc1NC(=O)CN(C)C(=O)CSc1nc2cc(Cl)ccc2s1` gave Lmaj promast inactive, CHOP inhibitor inactive, Arbovirus inh inactive and WT yeast gro inh inactive.
`Cc1nc(NC2=NCN(C3CCCCC3C)CN2)nc2ccccc12` (configuration not stated) gave Lmaj promast inactive, CHOP inhibitor inactive, Arbovirus inh inactive and WT yeast gro inh 86.
For CCc1ccc(-c2cc(C(=O)NN3CCOCC3)c3ccccc3n2)cc1 the results were Lmaj promast inactive, CHOP inhibitor inactive, Arbovirus inh inactive and WT yeast gro inh inactive.
For O=C(O)c1cc(N=Nc2c(O)ccc3ccccc23)cc(C(=O)O)c1 the results were Lmaj promast inactive, CHOP inhibitor inactive, Arbovirus inh inactive and WT yeast gro inh inactive.
Screening COc1ccc(O)c(/C=N/NC(=S)Nc2cccnc2)c1 returned Lmaj promast 94, CHOP inhibitor inactive, Arbovirus inh inactive and WT yeast gro inh inactive.
`Cc1nc(NC2=NCN(CCc3ccccc3)CN2)nc2c(C)cccc12` gave Lmaj promast 96.
For COc1cc(-c2cc(C(=O)Nc3ccccc3N3CCOCC3)c3ccccc3n2)cc(OC)c1OC the results were Lmaj promast 61, CHOP inhibitor inactive, Arbovirus inh inactive and WT yeast gro inh inactive.
CCN1CCN(C(c2cccs2)C(C)NS(=O)(=O)c2ccc(F)cc2)CC1 (configuration not stated) was read as Lmaj promast inactive, CHOP inhibitor 73.3, Arbovirus inh inactive and WT yeast gro inh inactive.
CCC(=O)Nc1cccc(-n2nnnc2SCC(=O)NCc2ccco2)c1 was read as Lmaj promast inactive, CHOP inhibitor inactive, Arbovirus inh inactive and WT yeast gro inh inactive.
CCOC(=O)C(Oc1ccc2c(-c3ccccc3)cc(=O)oc2c1C)c1ccccc1 (configuration not stated) was read as Lmaj promast 100, CHOP inhibitor inactive, Arbovirus inh inactive and WT yeast gro inh inactive.
For CN(Cc1cn(C)c2ccccc12)C(=S)Nc1cc(F)cc(F)c1 the results were Lmaj promast 74, CHOP inhibitor inactive, Arbovirus inh inactive and WT yeast gro inh inactive.
For COCCn1c(=N)c(C(=O)NCCc2ccc(OC)cc2)cc2c(=O)n3cccc(C)c3nc21 the results were Lmaj promast inactive, Arbovirus inh inactive and WT yeast gro inh inactive.
For Cc1ccc2[nH]c3c(N4CCc5ccccc5C4)ncnc3c2c1 the results were Lmaj promast 68, CHOP inhibitor 74, Arbovirus inh inactive and WT yeast gro inh inactive.
Screening Cc1ccc2cc(CN(CCCN(C)C)C(=O)NCc3ccccc3)c(=O)[nH]c2c1C returned Lmaj promast inactive, CHOP inhibitor 74, Arbovirus inh inactive and WT yeast gro inh inactive.
For Cc1cc(C)cc(NC(=S)Nc2cccc3cnccc23)c1 the results were Lmaj promast inactive, CHOP inhibitor inactive, Arbovirus inh inactive and WT yeast gro inh 65.
Cc1ccccc1-n1cnnc1SCC(=O)Nc1cccnc1Cl was read as Lmaj promast inactive, CHOP inhibitor inactive, Arbovirus inh inactive and WT yeast gro inh inactive.
`CCN(CC)C(=O)Cn1cc(SCC(=O)NC2CCCC2)c2ccccc21` gave Lmaj promast inactive, CHOP inhibitor inactive, Arbovirus inh inactive and WT yeast gro inh inactive.
For CCC(CO)N=C1CC(C)(C)CC(=O)/C1=C(/O)CCCN1C(=O)c2ccccc2C1=O (configuration not stated) the results were Lmaj promast inactive, CHOP inhibitor inactive, Arbovirus inh inactive and WT yeast gro inh inactive.
`COc1cc(CNCCc2c[nH]c3ccccc23)ccc1OCc1ccccc1F` gave Lmaj promast 98, CHOP inhibitor inactive, Arbovirus inh inactive and WT yeast gro inh inactive.
Screening Cc1ccc(/C=C2\S/C(=N/S(=O)(=O)c3cccs3)NC2=O)cc1 returned CHOP inhibitor inactive.
Cc1c(Cl)cccc1NC(=O)CNc1cccc(S(=O)(=O)N(C)C)c1 was read as Lmaj promast 72, CHOP inhibitor inactive, Arbovirus inh inactive and WT yeast gro inh inactive.
Screening Cc1ccc(NC(=S)N(Cc2cccs2)Cc2cc3cccc(C)c3[nH]c2=O)cc1 returned Lmaj promast 92, CHOP inhibitor inactive, Arbovirus inh inactive and WT yeast gro inh inactive.
Screening CCN1CCCC1Cn1cnc2c([nH]c3cccc(Cl)c32)c1=O (configuration not stated) returned Lmaj promast 81, CHOP inhibitor inactive, Arbovirus inh inactive and WT yeast gro inh inactive.
For COc1cc(/C=N/NC(=O)c2sc3nc(C)cc(C)c3c2N)ccc1O the results were CHOP inhibitor inactive.
`CCC(C)NC(=O)/C=C1\Sc2ccccc2NC1=O` (configuration not stated) gave Lmaj promast inactive, CHOP inhibitor inactive, Arbovirus inh inactive and WT yeast gro inh inactive.
Screening Cn1c(=O)c2c(nc(Sc3n[nH]c(N)n3)n2Cc2ccccc2Cl)n(C)c1=O returned Lmaj promast inactive, CHOP inhibitor inactive, Arbovirus inh inactive and WT yeast gro inh inactive.
`CC(C)NC(=S)NC(=O)/C=C/c1cccc2ccccc12` gave Lmaj promast inactive, CHOP inhibitor 86, Arbovirus inh inactive and WT yeast gro inh inactive.
Screening c1ccc(Cn2c(CN3CCCC3)nc3ccccc32)cc1 returned Lmaj promast inactive, CHOP inhibitor inactive, Arbovirus inh inactive and WT yeast gro inh inactive.
Screening CCOC(=O)c1ccc(NC(=O)C2C3C=CC(C3)C2C(=O)O)cc1 (configuration not stated) returned Lmaj promast inactive, CHOP inhibitor inactive, Arbovirus inh inactive and WT yeast gro inh inactive.
Screening Cc1cc(C)c(OCC(=O)Nc2nnc(-c3ccco3)o2)c(C)c1 returned Lmaj promast inactive, CHOP inhibitor inactive, Arbovirus inh inactive and WT yeast gro inh 59.
`CCCCC(=O)Nc1ccc2oc(-c3ccncc3)nc2c1` gave Lmaj promast inactive, CHOP inhibitor inactive, Arbovirus inh inactive and WT yeast gro inh inactive.
`CCc1ccc(N(CC)C(=O)c2ccc3c(Cl)c4c(nc3c2)CCC4)cc1` gave Lmaj promast inactive, CHOP inhibitor 87, Arbovirus inh inactive and WT yeast gro inh 91.
For Cc1cc(Cl)c(S(=O)(=O)N2CCCC2)cc1OCC(N)=O the results were Lmaj promast inactive, CHOP inhibitor inactive, Arbovirus inh inactive and WT yeast gro inh inactive.

Source: PubChem BioAssay
